Bioassay records as filed in PubChem.
Most compounds without a hit are left out; they make up all but 27% or so of the library.
sEH inhibitor – soluble epoxide hydrolase (human) inhibition; P34913; recombinant human sEH enzymatic activity assay; inhibition, % at 2 µM; 0.34% of 91,000 active; AID 707; in the data active = inhibition above about 80%
Target sequence (P34913 whole entry, looked up): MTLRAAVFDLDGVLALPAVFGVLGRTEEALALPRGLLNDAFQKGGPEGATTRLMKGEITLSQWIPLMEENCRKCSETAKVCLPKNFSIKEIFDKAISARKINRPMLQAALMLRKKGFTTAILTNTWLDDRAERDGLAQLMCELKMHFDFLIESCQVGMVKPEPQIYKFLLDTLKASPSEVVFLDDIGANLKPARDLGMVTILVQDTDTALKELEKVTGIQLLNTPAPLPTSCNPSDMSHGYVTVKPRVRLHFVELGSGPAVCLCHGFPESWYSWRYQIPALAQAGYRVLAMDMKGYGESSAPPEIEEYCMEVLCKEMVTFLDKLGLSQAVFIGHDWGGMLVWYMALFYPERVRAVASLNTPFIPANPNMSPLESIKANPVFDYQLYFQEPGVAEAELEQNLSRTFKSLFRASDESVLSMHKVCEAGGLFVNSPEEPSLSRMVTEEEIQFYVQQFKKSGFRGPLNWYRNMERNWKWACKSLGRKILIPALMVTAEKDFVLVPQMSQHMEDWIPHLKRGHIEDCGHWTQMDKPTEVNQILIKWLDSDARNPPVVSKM
sEH activator – activators of human soluble epoxide hydrolase; purified human sEH enzymatic activity, activator screen; P34913; AID 717; activation, % at 2 µM; 0.04% of 91,000 active; in the data active = activation above about 37%
CYP2C9 act – increases human cytochrome P450 2C9 activity; recombinant CYP2C9, luciferin-H conversion, luminescence; stronger effect = higher value; factor 1 = untreated enzyme, 0 = blocked; activation factor at 5 µM; AID 1024; 1.4% of 96,000 active; P11712;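 active = activation factor of 2 or more for CYP2C9 at a 5 µM dose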;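 note: 0 = sulfaphenazole-blocked wells and 1 = vehicle-only wells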
CYP2C19 act – activators of human cytochrome P450 2C19 | AID 1025 | recombinant CYP2C19, luciferin-H EGE luminescence; stronger effect = higher value; 0 = fully inhibited enzyme, 1 = untreated enzyme | activation factor at 5 µM | P33261 | 96,000 tested, under 10 active;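 active = activation factor of at least 2 at 5 µM in the primary screen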;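 note: 0 = wells with 2.5 mM tranylcypromine and 1 = vehicle-only wells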
CYP2C9 inh – inhibitors of human CYP2C9; CYP2C9 Supersomes, luciferin-H conversion, luminescence; P11712; AID 777; 20% of 96,000 active; inhibition, % at 5 µM;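 active = blocking of liver enzyme CYP2C9 beyond about 50% at 5 µM, limit read from the data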
CYP2C19 inhib – inhibitors of human CYP2C19. P33261. CYP2C19 Supersomes, luciferin-H EGE luminescence, 30 min. inhibition, % at 5 µM. 21% of 96,000 active;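 active = CYP2C19 inhibition above a set limit at 5 µM in the primary screen, cut at about 50% in these data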;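 note: plate controls were negative control wells for no effect and 2.5 mM tranylcypromine positive control for full effect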
Numbers without * were called inactive; / = not tested or not shown.

SMILES	sEH inhibitor	sEH activator	CYP2C9 act	CYP2C19 act	CYP2C9 inh	CYP2C19 inhib
CCCCN1C2=NCCCN2c2cc(C)c(C)cc21	-8	7	1	1.1	2	-8
O/N=C/c1ccc(OCC(O)COc2ccc(/C=N/O)cc2)cc1	-1	2	0.8	0.8	18	25
COc1ccc(-c2[nH]ncc2-c2cnc(C)s2)c(O)c1	/	/	0.5	0.1	50	90*
CC(C)N(C(=O)CSc1nnc(-c2cc3ccccc3cc2O)n1Cc1ccco1)C(C)C	-12	10	0.4	0.6	62*	37
O=c1c2ccccc2nc2n1CC/C2=C/N1CCN(c2cccc(C(F)(F)F)c2)CC1	-13	13	1.2	0.9	-16	8
Cc1cc(C(=O)CSc2nnc(NCc3ccccc3)s2)c(C)n1C	5	-5	0.8	0.8	18	21
CC(C)CC(NC(=O)C1CCC(C)CC1)C(=O)Nc1cccnc1 (stereo not drawn)	/	/	1.1	0.9	-5	7
CCN(CC)c1ccc(NC(=O)c2ccc(Br)o2)c(C)c1	3	-6	2.4*	0.7	-140	29
Clc1cccc(-c2nnc(SCc3nc4ccccc4[nH]3)n2Cc2ccco2)c1	36	-37	0.1	0.2	87*	82*
CC(C)OC(=O)c1c(NC(=O)c2cnn3c2NC(c2ccccc2)CC3C(F)F)sc2c1CCCC2 (stereo not drawn)	-12	13	1.1	1	-9	-2
COc1cccc(-c2nc(-c3ccccn3)no2)c1	1	1	0.6	0.2	39	75*
